# Measured values as given in PubChem BioAssay AID651671 (Sanford-Burnham Center for Chemical Genomics, 2012).
# The list shows a part of the results. Values without a mark were called inactive.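 Rule for the calls: active = activation of at least 7% in one or more replicates; inactive = the rest.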
# Assay: alpha-DG glycosylation enhancers, retest, confirmation, single concentration, Pro5-aDG cells (AID 651671);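 note: cells exposed to compound for two days before detection; 0% = DMSO-treated Pro5 cells and 100% = DMSO-treated B10-LARGE cells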
# Conditions: IIH6 AlphaLISA, hits give high values, screened at 10 µM (by protocol), scaled to LARGE-overexpressing B10 cells as 100%
structure (smiles),measurement,value
CNCC(O)c1cc(F)c(OCc2ccccc2)c(OCc2ccccc2)c1F (stereo unspecified),activation,4%
